# Screens: PubChem, Broad Institute
# NOMO-1 viab: NOMO-1 AML cell viability reduction, primary screen, STK33 inhibitor project, CellTiter-Glo luminescence. NOMO-1 AML viability, 72 h. actives 7.5% (n = 37,000). inhibition, % (test concentration not listed). AID 2330, 2010; in the data active means inhibition above about 80%; inconclusive means no clear call, values can overlap the other calls
# STK33 kin inh: STK33 kinase inhibitors, primary screen, biochemical, luminescence, ADP-Glo, MBP substrate; Serine/threonine-protein kinase 33 (Homo sapiens), Q9BYT3; actives 0.44% (n = 27,000); inhibition, % at 12.5 µM; in the data active means inhibition above about 20%; inconclusive means no clear call, values can overlap the other calls
# Target sequence (Q9BYT3 whole entry, looked up): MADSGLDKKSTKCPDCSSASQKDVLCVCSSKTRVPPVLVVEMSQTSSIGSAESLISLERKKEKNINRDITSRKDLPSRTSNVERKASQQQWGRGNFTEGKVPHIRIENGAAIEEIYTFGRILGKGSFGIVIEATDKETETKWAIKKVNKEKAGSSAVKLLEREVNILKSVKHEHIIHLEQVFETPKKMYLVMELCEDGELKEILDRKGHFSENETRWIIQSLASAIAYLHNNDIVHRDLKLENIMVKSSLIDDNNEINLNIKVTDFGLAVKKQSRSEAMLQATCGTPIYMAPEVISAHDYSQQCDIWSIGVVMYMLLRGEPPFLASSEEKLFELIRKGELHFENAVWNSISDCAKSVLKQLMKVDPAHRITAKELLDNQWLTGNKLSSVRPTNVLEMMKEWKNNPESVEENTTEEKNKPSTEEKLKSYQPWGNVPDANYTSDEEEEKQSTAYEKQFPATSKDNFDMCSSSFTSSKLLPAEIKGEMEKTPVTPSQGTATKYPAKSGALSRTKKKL
# PD-1 reverse act: activators reversing PD-1 mediated T-cell inhibition, primary screen, luminescence, primary human CD4 T cells, PD-L1 beads. activation, % (no concentration beside the values). 29,000 tested, under 10 active. AID 2316, 2010. CellTiter-Glo 96 h; call rule not given here;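 further: 0% = median vehicle wells and 100% = positive control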
# The depositor's hits bear a star; ? = inconclusive; . = no result shown. The sample as a whole holds a higher share of hits than the screen did.
SMILES,NOMO-1 viab,STK33 kin inh,PD-1 reverse act
CCCC1C2C(=O)N(c3ccccc3)C(=O)C2ON1c1ccc(Cl)c(Cl)c1 (stereo unspecified),7,-2,1
CC(C)NC(=O)Nc1cccc2c1O[C@@H](CN(C)Cc1ccc(C(=O)Nc3ccccc3N)cc1)[C@@H](C)CN([C@@H](C)CO)C2=O,141*,.,-2
C[C@H](CO)N1C[C@H](C)[C@H](CN(C)CC2CCCCC2)Oc2c(NC(=O)Nc3ccc(C(F)(F)F)cc3)cccc2C1=O,116*,.,-5
Cc1ccc(S(=O)(=O)Nc2cccc3c2O[C@H](CN(C)Cc2ccc(Cl)c(Cl)c2)[C@@H](C)CN([C@@H](C)CO)C3=O)cc1,37,.,.
Cc1ccc(S(=O)(=O)Nc2cccc3c2O[C@H](CN(C)Cc2ccc(Cl)c(Cl)c2)[C@H](C)CN([C@H](C)CO)C3=O)cc1,41,.,-3
COc1ccc2oc(-c3ccccc3)c(O)c(=O)c2c1,21,-1,2
Cc1ccc(NC(=O)COc2ccc(Cl)cc2C)c([N+](=O)[O-])c1,14,4,2
C1=Cc2nonc2C2C=C(c3ccccc3)N=C12 (stereo unspecified),92*,.,-1
Cc1cc(OCC(=O)NCc2ccco2)ccc1Cl,.,0,.
C[C@H](CO)N1C[C@H](C)[C@@H](CN(C)C(=O)Nc2cccc3ccccc23)Oc2c(NC(=O)c3nc4ccccc4s3)cccc2C1=O,99*,.,-4
c1ccc(NC2CCCCC2)nc1,4,.,2
C[C@H]1CN([C@@H](C)CO)C(=O)c2cccc(NC(=O)Nc3cccc4ccccc34)c2O[C@H]1CN(C)C(=O)Nc1ccc(C(F)(F)F)cc1,109*,.,-6
Cc1nc(SCC(=O)Nc2ccc(I)cc2)nc2c1CCCC2,-13,-1,.
CCN(CC)C(=S)Oc1ccc(I)cc1,-4,.,1
COc1ccc(C(=O)O)cc1S(=O)(=O)NCc1ccccc1,.,1,.
CC(=O)c1ccc(NC(=O)Cn2cnc3ccccc3c2=O)cc1,5,-2,.
Cc1ccc(NC(=O)CSC2CC(=O)N(c3ccccc3)C2=O)cc1C (stereo unspecified),9,-3,.
C[C@@H]1CN([C@@H](C)CO)C(=O)Cc2cc(NC(=O)CCC(F)(F)F)ccc2O[C@@H]1CN(C)S(=O)(=O)c1ccc(F)cc1,24,-3,0
O=C1C(SCCO)=C(SCCO)C(=O)c2ccccc21,114*,4,.
CC1(O)CC(=O)c2c(ccc3c2C(=O)c2cccc(O)c2C3=O)C1 (stereo unspecified),95*,1,0
C[C@@H]1CN([C@H](C)CO)C(=O)c2cc(NC(=O)Nc3ccccc3)ccc2O[C@H]1CN(C)Cc1ccc(C(F)(F)F)cc1,99*,3,-9
O=C(Oc1c(CN2CCOCC2)cc(Cl)c2cccnc12)c1ccc([N+](=O)[O-])cc1,139*,3,-15
COc1cc(CO)c(CC(=O)NN)cc1OC,-3,.,0
CCOC(=S)Nc1ccc(I)cc1,36,.,1
C[C@H]1[C@H](C)CC[C@]2(C(=O)O[C@@H]3O[C@H](COC4O[C@H](CO)[C@@H](OC5O[C@@H](C)[C@H](O)[C@@H](O)[C@H]5O)[C@H](O)[C@H]4O)[C@@H](O)[C@H](O)[C@H]3O)CC[C@]3(C)C(=CC[C@@H]4[C@@]5(C)C[C@@H](O)[C@H](O)[C@@](C)(CO)C5CC[C@]43C)[C@H]12 (stereo partly specified),8,5,.
SMILES,NOMO-1 viab,STK33 kin inh,PD-1 reverse act
O=C(Cn1cnc2sc(-c3ccccc3)cc2c1=O)Nc1ccc(F)c(Cl)c1,5,-3,0
C=C1CCC(C)C(C)(CCC2=CC(=O)OC2O)C/C=C\C=C/1C(=O)O (stereo unspecified),1,0,0
C[C@@H]1CN([C@H](C)CO)C(=O)c2cccc(NC(=O)Nc3ccccc3)c2O[C@H]1CN(C)Cc1ccc(C(=O)Nc2ccccc2N)cc1,139*,.,-4
C[C@@H]1CN([C@H](C)CO)C(=O)Cc2cc(NC(=O)Nc3ccc(F)cc3)ccc2O[C@H]1CN(C)Cc1ccc(-c2ccccc2)cc1,127*,5,-4
COc1ccc([Si](C)(C)[C@H]2[C@H](CCO)O[C@@]3(C(=O)N(Cc4cccc(NC(C)=O)c4)c4ccccc43)[C@@H]2C)cc1,.,38*,.
COC1OC(OC)C(O)(CC[C@@]2(O)[C@H](C)C[C@@H](O)C3[C@@](C)(CO)CCC[C@]32C)C1O (stereo partly specified),82*,0,0
Cc1nc(Oc2ccc(NC(=O)c3ccccc3)cc2)c2c3c(sc2n1)CCC3,133*,.,-1
CCOc1ccc(NC(=O)CC2C(=O)NCCN2C(=O)c2ccccc2)cc1 (stereo unspecified),-7,-1,2
C=C1C(=O)O[C@@H]2/C=C(\C)[C@H](OC(C)=O)C/C=C(/C)C[C@@H](OC(=O)/C(=C/CO)CO)C12 (stereo partly specified),108*,4,-8
C[C@H](CO)N1C[C@H](C)[C@H](CN(C)Cc2ccc(Oc3ccccc3)cc2)Oc2ccc(NC(=O)Cc3cn(C)c4ccccc34)cc2CC1=O,69,5,-1
C[C@@H]1CN([C@H](C)CO)C(=O)Cc2cc(NC(=O)Nc3ccc(C(F)(F)F)cc3)ccc2O[C@H]1CN(C)S(=O)(=O)c1cccs1,12,4,3
COc1ccc(C(=O)CC2(O)C(=O)N(CCCC#N)c3ccccc32)c(OC)c1 (stereo unspecified),6,-2,0
Cc1ccc(NC(=O)C(Cc2ccccc2)N2C(=O)C3C4CCC(C4)C3C2=O)cc1[N+](=O)[O-] (stereo unspecified),33,-5,-2
Nc1c(N2CCOCC2)c2ccccc2oc1=O,23,.,0
COc1cc(O)c(C(=O)/C=C/c2ccc(O)c(OC)c2)c(OC)c1,74,51*,.
C[C@@H]1CN([C@@H](C)CO)C(=O)Cc2cc(NS(=O)(=O)c3cn(C)cn3)ccc2O[C@@H]1CN(C)Cc1ccc(C(=O)Nc2ccccc2N)cc1,32,.,1
Nc1nnc(SCC(=O)Nc2ccc(I)cc2)s1,10,0,0
COc1ccc(Cl)cc1NC(=O)CN(c1cc([N+](=O)[O-])ccc1C)S(C)(=O)=O,20,-1,1
O=C(CSc1nnc(-c2cccnc2)o1)c1ccc2c(c1)OCCO2,7,-1,3
C[C@H](CO)N1C[C@H](C)[C@@H](CN(C)Cc2ccc(C(=O)O)cc2)Oc2c(NC(=O)Nc3cccc4ccccc34)cccc2C1=O,11,.,1
CC(NS(=O)(=O)c1ccc(F)cc1)C(=O)Nc1ccc(C(N)=O)cc1 (stereo unspecified),13,3,1
CC(=O)Nc1ccc(C(=O)CSc2nnc(-c3cccc(Br)c3)o2)cc1,11,2,0
C[C@@H]1CN([C@@H](C)CO)C(=O)Cc2cc(NS(=O)(=O)c3ccc(F)cc3)ccc2O[C@@H]1CN(C)Cc1ccc(Oc2ccccc2)cc1,122*,4,.
N#CCCCN1C(=O)C(O)(CC(=O)c2ccc3c(c2)OCCO3)c2ccccc21 (stereo unspecified),26,9,-4
COc1ccc(OC(C)c2nc(-c3cccnc3)no2)cc1 (stereo unspecified),-10,-2,.
Cc1ccc(S(=O)(=O)N(C)C[C@H]2Oc3ccc(NC(=O)Nc4ccc(C(F)(F)F)cc4)cc3C(=O)N([C@@H](C)CO)C[C@@H]2C)cc1,-5,2,0
CC/C=C\C/C=C\C/C=C\C/C=C\C/C=C\C/C=C\CCC(=O)O,6,1,2
COc1cc2ncnc(Nc3cccc(Br)c3)c2cc1OC,-3,0,6
C[C@@H]1CCCCO[C@@H](CN(C)C(=O)Nc2ccc(C(F)(F)F)cc2)[C@@H](C)CN([C@H](C)CO)C(=O)c2cc(NS(=O)(=O)c3ccccc3)ccc2O1,73,-3,.
